Compound activity (PubChem)
Shown are actives, neighbours in structure and some others; about 21% of the full set was active somewhere.
MRP-1 activ: MRP-1 activation. 140,000 compounds, 0.61% hits. viability increase, % at 10 µM. H69AR cells + doxorubicin, viability rescue, CellTiter-Glo. AID 799;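 active means viability gain under doxorubicin at or above a set limit, the compound median plus 3 SD, cut at about 4.7% in these data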;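 further: MRP-1 overexpressing cells given doxorubicin 25 µM after compound pretreatment; 18-22 h compound pretreatment then 72 h with doxorubicin before readout; 0% = doxorubicin-only wells and 100% = vehicle-treated cells without doxorubicin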
CYP2C19 inhib: human CYP2C19 inhibition; P33261; CYP2C19 Supersomes, luciferin-H EGE luminescence, 30 min; inhibition, % at 5 µM; 96,000 compounds, 21% hits;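 active means CYP2C19 inhibition above a set limit at 5 µM in the primary screen, cut at about 50% in these data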;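 further: plate controls were negative control wells for no effect and 2.5 mM tranylcypromine positive control for full effect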
CYP2C9 activ: activators of human CYP2C9 | activation factor at 5 µM | 96,000 compounds, 1.4% hits | recombinant CYP2C9, luciferin-H conversion, luminescence; stronger effect = higher value; factor 1 = untreated enzyme, 0 = blocked | P11712 | AID 1024;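 active means activation factor of 2 or more for CYP2C9 at a 5 µM dose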;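 further: 0 = sulfaphenazole-blocked wells and 1 = vehicle-only wells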
Target sequence (P11712 whole entry, looked up): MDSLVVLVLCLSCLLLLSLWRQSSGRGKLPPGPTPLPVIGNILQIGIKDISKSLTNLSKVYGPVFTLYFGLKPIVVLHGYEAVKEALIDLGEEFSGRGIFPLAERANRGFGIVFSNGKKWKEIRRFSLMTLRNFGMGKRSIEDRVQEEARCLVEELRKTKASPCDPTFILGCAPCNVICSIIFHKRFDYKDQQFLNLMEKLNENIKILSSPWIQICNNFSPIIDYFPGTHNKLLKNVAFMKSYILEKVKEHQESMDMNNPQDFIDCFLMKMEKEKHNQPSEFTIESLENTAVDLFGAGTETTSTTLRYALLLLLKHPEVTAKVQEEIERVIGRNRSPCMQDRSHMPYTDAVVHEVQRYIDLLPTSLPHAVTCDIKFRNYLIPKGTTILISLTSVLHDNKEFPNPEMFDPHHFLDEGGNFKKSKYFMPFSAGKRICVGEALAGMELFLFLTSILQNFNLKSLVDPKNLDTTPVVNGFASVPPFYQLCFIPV
MRP reversal: MRP-mediated drug resistance reversal; differential viability (reversal), % at 10 µM; 85,000 compounds, 0.04% hits; AID 602; H69AR cells + 2 uM doxorubicin, CellTiter-Glo, 72 h;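 active means viability drop by adding the cancer drug above about 55%, with treated viability meeting a 40% cutoff, limit read from the data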;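 further: viability without doxorubicin minus viability with 2 µM doxorubicin for each compound; larger differential means the compound sensitizes cells more to doxorubicin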
CYP2C19 act: increases human CYP2C19 enzyme activity | P33261 | 96,000 tested, under 10 active | recombinant CYP2C19, luciferin-H EGE luminescence; stronger effect = higher value; 0 = fully inhibited enzyme, 1 = untreated enzyme | activation factor at 5 µM | AID 1025;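 active means activation factor of at least 2 at 5 µM in the primary screen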;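 further: 0 = wells with 2.5 mM tranylcypromine and 1 = vehicle-only wells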
CYP2C9 inh: inhibitors of human CYP2C9 | 96,000 compounds, 20% hits | CYP2C9 Supersomes, luciferin-H conversion, luminescence | P11712 | AID 777 | inhibition, % at 5 µM;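 active means blocking of liver enzyme CYP2C9 beyond about 50% at 5 µM, limit read from the data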
Numbers without * were called inactive; · = not tested or not shown.

SMILES | MRP-1 activ | CYP2C19 inhib | CYP2C9 activ | MRP reversal | CYP2C19 act | CYP2C9 inh
Cc1c(-c2cccs2)[n+](=O)c2c(n1[O-])CCCC2 | -2 | · | · | 12 | · | ·
C=CCn1c(SCc2nc3cc(C(F)(F)F)ccc3c(=O)[nH]2)nc2sc(CC)cc2c1=O | -2 | · | · | · | · | ·
CCc1cccc(CC)c1NC(=O)COn1nnc2ccc(C(F)(F)F)cc21 | 0 | · | · | · | · | ·
CC(=O)Nc1ccc(NC(=O)CSc2nc3ccccc3o2)cc1 | 0 | · | · | · | · | ·
Cc1ccc(N2CSC3=C(C#N)C(c4cccs4)CC(=O)N3C2)cc1 (stereo not drawn) | -2 | 37 | 0.1 | -2 | 0.6 | 86*
O=C(/C=C/c1ccccc1)NC(=S)Nc1ccc2c3c(cccc13)CC2 | -3 | · | · | · | · | ·
Cc1cc2cc(CN3C(=O)c4ccccc4C3=O)ccc2[nH]1 | -1 | · | · | -6 | · | ·
Cc1ccc(S(=O)(=O)N2CCCN(S(=O)(=O)c3ccc4c(c3)OCCO4)CC2)cc1 | 0 | 27 | 2.7* | -18 | 0.7 | -171
CCOC(=O)c1sc2nccc(N(C)C)c2c1N=CNOCc1c(F)cccc1Cl | -1 | 77* | 0.1 | -8 | 0.2 | 92*
O=[N+]([O-])c1cccc(Cl)c1NCCNS(=O)(=O)c1ccc(Cl)cc1 | -3 | · | · | · | · | ·
CC(C)NC(=O)c1ccc(-c2ccc(Cl)c(C(F)(F)F)c2)o1 | 1 | 3 | 1 | 22 | 1 | -5
O=C(c1ccccc1)n1ccc(-c2cnc(-c3ccccc3)s2)n1 | -4 | 56* | 0.8 | -17 | 0.4 | 15
CCOC(=O)c1c(NC(=O)C2COc3ccccc3O2)sc(C)c1C (stereo not drawn) | 0 | · | · | -14 | · | ·
CC12CN3CCN(CC(C3)/C1=N\N=C1/C3CN4CCN(C3)CC1(C)C4)C2 | -2 | · | · | · | · | ·
COc1ccccc1N(CC(=O)Nc1cccnc1)S(C)(=O)=O | -1 | 68* | 0.7 | -7 | 0.3 | 31
O=C(CSc1ncn[nH]1)NCCCc1ccccc1 | 0 | 57* | 1 | 4 | 0.4 | 5
CCc1nnc(NC(=O)C2Cc3ccccc3CN2S(=O)(=O)c2c(C)c(C)cc(C)c2C)s1 (stereo not drawn) | -1 | 37 | 0.4 | · | 0.6 | 61*
Cc1ccc(N2C(=O)/C(=C\c3ccco3)SC2=S)cc1 | -2 | 2 | 1.1 | · | 1 | -6
COc1ccc(CC(=O)NNc2ncnc3c2cnn3C)cc1 | 1 | · | · | · | · | ·
CC(C)N1C(=O)CCC1C(=O)NCc1ccccc1Cl (stereo not drawn) | -1 | · | · | 8 | · | ·
C=CCn1c(SCC(=O)NCc2ccc3c(c2)OCO3)nnc1C1COc2ccccc2O1 (stereo not drawn) | 0 | 65* | 0.5 | 3 | 0.4 | 53*
O=C(Nc1ccc(N2CCCCC2)c(Cl)c1)c1ccc2c(c1)OCCO2 | 2 | 30 | 0.3 | -3 | 0.7 | 68*
CCN(CC)S(=O)(=O)c1cccc(-c2nnc(SCc3nnc(-c4ccccc4)o3)n2C)c1 | -3 | 88* | 0.5 | 12 | 0.1 | 55*
O=C(Cc1sc(-c2ccccc2)nc1-c1ccccc1)Nc1ccccc1 | 1 | 0 | 0.5 | 1 | 1 | 52*
O=C(NCCOc1ccc(Cl)cc1)C1CC(=O)N(c2ccc(F)cc2)C1 (stereo not drawn) | 2 | 33 | 1.1 | 14 | 0.7 | -12
SMILES | MRP-1 activ | CYP2C19 inhib | CYP2C9 activ | MRP reversal | CYP2C19 act | CYP2C9 inh
CSc1nccc(Nc2ccccc2)c1C#N | -3 | 59* | 0.3 | -6 | 0.4 | 69*
CC(C)CN(C(=O)COC(=O)c1cc2c(s1)CCC2)C1CCS(=O)(=O)C1 (stereo not drawn) | -1 | -4 | 0.9 | 6 | 1 | 10
FC(F)(F)c1nnc2c(Sc3ccccc3)nc3ccc(Cl)cc3n12 | -5 | 50* | 0.7 | · | 0.5 | 26
CC1CCN(CC(=O)N2CC(=O)Nc3ccccc32)CC1 | -1 | · | · | -3 | · | ·
CCN1CCN(c2nc3c(C)cccn3c(=O)c2/C=C(\C#N)S(=O)(=O)c2ccc(C)cc2)CC1 | -1 | 33 | 0.1 | 7 | 0.7 | 89*
CC(=O)OC1=C(C#N)Cn2ccc3cccc1c32 | -2 | 11 | 1.1 | -8 | 0.9 | -14
Cc1ccc(C(=O)C2CCN(CC(=O)Nc3nc(C)cs3)CC2)cc1 | -4 | 48 | 0.1 | · | 0.5 | 90*
COc1ccc(OC)c(S(=O)(=O)Nc2ccc(O)c3ccccc23)c1 | 0 | 76* | 0.2 | 0 | 0.2 | 84*
Cc1cccc(C)c1NC(=O)N1CCC(N2CCCCC2)CC1 | -2 | -8 | 1 | · | 1.1 | -5
CCOC(=O)C1=C(CC)OC(N)=C(C#N)C1c1ccc(OC)c(C)c1OC (stereo not drawn) | -3 | · | · | · | · | ·
CCOC(=O)N1CCC(NC(=O)c2ccc3c(=O)n4c(nc3c2)CCCC4)CC1 | -1 | 2 | 0.7 | -19 | 1 | 29
CCOC(=O)c1cc2c(nc1N)CC(C)(C)OC2 | -3 | · | · | 7 | · | ·
CC(C)Oc1cccc(C(=O)NC(=S)N2CCN(c3ccc(C(F)(F)F)cc3[N+](=O)[O-])CC2)c1 | -1 | 32 | 0.4 | · | 0.7 | 62*
CCc1cc2cccc(C)c2nc1SCC(=O)c1ccc(NC(C)=O)cc1 | -2 | 3 | 0.2 | · | 1 | 80*
CC/C(=C\C1CCCCC1)C(NP(=O)(c1ccccc1)c1ccccc1)c1ccccc1 (stereo not drawn) | -5 | · | · | · | · | ·
CCc1ccc(OCc2ccc(C(=O)NCc3ccccn3)o2)cc1 | 0 | 71* | 0.4 | 6 | 0.3 | 55*
CCOC(=O)c1sc(NC(=O)CSc2nnc(Cc3ccccc3)o2)c(C(=O)OCC)c1C | -2 | 54* | 0.2 | 2 | 0.5 | 78*
CC1CCCN(c2nc3ccccc3nc2C(C#N)S(=O)(=O)c2cccs2)C1 (stereo not drawn) | 0 | 3 | 0.3 | 17 | 1 | 75*
O=C(CN(Cc1ccccc1)C(=O)c1cc2c(s1)CCC2)NCc1cccs1 | -4 | 18 | 0.2 | -1 | 0.8 | 75*
O=c1cc(CN2CCC3(CC2)OCCO3)c2c(ccc3ccccc32)o1 | 1 | 78* | 0.7 | · | 0.2 | 26
c1ccc(COn2nnc3ccccc32)c(COn2nnc3ccccc32)c1 | 0 | 99* | 0.1 | 3 | 0 | 93*
Cc1ccc(/C=C/C(=O)N2CCN(c3ncccn3)CC2)o1 | -4 | · | · | · | · | ·
Cc1cccc(C(=O)NCCc2csc(C)n2)c1 | -1 | 12 | 1 | 5 | 0.9 | 4
N#Cc1c(NC(=O)CCn2cnc3ccccc3c2=O)oc(-c2ccccc2)c1-c1ccccc1 | 0 | 81* | 0 | 19 | 0.2 | 96*
O=C(c1ccccc1)c1ccc(CN2C(=O)c3ccccc3C2=O)o1 | -1 | 91* | 0.2 | -1 | 0.1 | 85*
Cc1cccc(C)c1OCC(O)CNC(C)(C)C (stereo not drawn) | -2 | -5 | 1.1 | -5 | 1 | -15
CCN1CCN(S(=O)(=O)c2ccc3[nH]c(=O)oc3c2)CC1 | -3 | 6 | 1.1 | -2 | 0.9 | -8
